DRD3 antagonist: D3 dopamine receptor (human) antagonism; D3R cells, DiscoveRx beta-arrestin luminescence, antagonist mode; active compounds read low; hit rate 2.5% among 360,000; max response, negative = inhibition, %; AID 652054; P35462; in the data active = max response below about -50%; inconclusive = no clear call, values can overlap the other calls; note: % is set by controls: 0 for no effect and ±100 for the full control effect
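Cells expressing the human receptor were seeded at 1500 cells/well, incubated overnight at 37 degrees C in 5% CO2, then exposed to library compounds with dopamine controls for 90 minutes at 37 degrees C before luminescent detection.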
D3 ag: agonists of human D3 dopamine receptor. max activation, %. P35462. D3R DiscoveRx beta-arrestin cells, luminescence, 90 min. AID 652048. hit rate 0.58% among 410,000; in the data active = max activation above about 30%; note: 0% is about no effect
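Agonist mode: compounds and dopamine controls were applied to plated cells for 90 min at 37 degrees C after an overnight attachment at 1500 cells/well. Luminescent read-out followed 30 - 60 minutes at room temperature with DiscoveRx detection reagent.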
TDP1 cell CPT: growth inhibition of DT40 Tdp1-/-;hTDP1 cells with camptothecin (screen for TDP1 inhibitors). chicken DT40 Tdp1-/-;hTDP1 cells + 20 nM CPT, ATP luminescence, 48 h. hit rate 12% among 420,000. Potency, µM (series often up to 46.2 µM), inactives show at the highest dose activity change, negative = growth inhibition, most hits filed as inhibitors. AID 686979; note: potency is the fitted concentration of half-maximal effect; % is set by controls: 0 for no effect and ±100 for the full control effect; nearly all actives have a fitted effect of over 55% in size
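Chicken DT40 Tdp1-/- cells complemented with human TDP1, 400 cells/well, exposed to compounds plus 20 nM camptothecin for at least 48 h at 37 C; viability read as ATP content by CellTiter-Glo luminescence.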
TDP1 cell noCPT: qHTS for Inhibitors of human tyrosyl-DNA phosphodiesterase 1 (TDP1): qHTS in cells in absence of CPT | hit rate 15% among 420,000 | DT40 Tdp1-/- hTDP1 cells, no CPT, ATP luminescence, 48 h | Potency, µM (doses to about 46.2 µM), for inactives: at the top dose activity change, negative = growth inhibition, most hits filed as inhibitors | AID 686978, 2013; note: potency is the fitted concentration of half-maximal effect; % is set by controls: 0 for no effect and ±100 for the full control effect; nearly all actives have a fitted effect of over 55% in size
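Seeded 400 DT40-hTDP1 cells/well (vehicle DMSO, no 20 nM CPT); pinned compounds; ≥48 hr at 37 °C; CellTiter-Glo luminescence as viability measure.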
ClpP mod: qHTS Assay for Activators of ClpP. purified B. subtilis ClpP, FRET peptide cleavage, 20 min. Potency, µM (top dose mostly 57.5 µM), for inactives: at the top dose activity change, negative = active. AID 651965, 2013. hit rate 1.9% among 340,000. ATP-dependent Clp protease proteolytic subunit (Bacillus subtilis (strain 168)), P80244; active = well fitted falling curve with a large enough effect; inconclusive = small, poorly fitted or top-dose-only effect; inactive = no such curve, though single readings can be large or run the other way; note: potency is the fitted concentration of half-maximal effect; the source files actives as falling curves though it sought activators and does not explain the sign; nearly all actives have a fitted effect of over 65% in size
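FRET quenching reversal measured ClpP activation: 10 microg/mL B. subtilis ClpP at pH 8 with the FRET-FV decapeptide, read at 430 nm after 320 nm excitation. The 20-min minus 0-min signal was scaled between DMSO/no-enzyme wells and ADEP (5.8 microM final).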
IL1B secr inh: blocks inflammasome-driven IL-1 beta release | THP-1 LPS/ATP IL-1B secretion, AlphaLISA, 16 h; active compounds read low | activity change, % at 57.5 µM | hit rate 4.7% among 360,000 | AID 743279; in the data active = activity change below about -50%; inconclusive = mostly about -30% to -49%; note: % is set by controls: 0 for no effect and ±100 for the full control effect
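Secreted IL-1B measured by AlphaLISA bead assay after 16 h compound exposure of THP-1 cells; compounds (final up to 57.5 uM) added 1 h before LPS (250 ng/mL) and ATP (1.25 mM) stimulation; lower signal means less secretion.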
Numbers without * were called inactive; ? = inconclusive; / = no result given; [ ] = remark or other dose. Rows were chosen to be rich in hits. Some 21% of all compounds tested hit in one or more screens of this group. Unless noted, calls come from the whole dose curve; as a rule, active = well fitted inhibition curve with a large enough effect; inconclusive = small, poorly fitted or top-dose-only effect; inactive = flat fitted curve, though single readings scatter.

SMILES	DRD3 antagonist	D3 ag	TDP1 cell CPT	TDP1 cell noCPT	ClpP mod	IL1B secr inh
CCNC(=O)c1ccc(C23CC4CC(CC(C4)C2)C3)o1	-4	-18	?	15µM*	/	14
CCC1CCCCN1CCCNC(=O)c1ccc2c(c1)sc1nc(-c3ccc(F)cc3)cn12 (configuration not stated)	/	-22	4.1µM*	2.6µM*	-25%	/
O=C(NCCc1ccccc1Cl)C1CCN(c2nc3ccccc3nc2C(F)(F)F)CC1	/	1	?	?	0%	/
CCN1C/C(=C/c2cccc([N+](=O)[O-])c2)C(=O)/C(=C/c2cccc([N+](=O)[O-])c2)C1	-30	-8	0.58µM*	0.73µM*	-3%	-106*
Cc1ccc(C(=O)N2CCOCC2)cc1S(=O)(=O)N1CCCCC1	4	13	1%	-2%	1%	0
CSc1cccc(NC(=O)c2cccc(N3CCCS3(=O)=O)c2)c1	/	0	?	18µM*	1%	/
O=C(/C(=N/N=C/c1ccc(O)c(O)c1)c1ccccc1)c1ccccc1	-12	8	7.3µM*	8.2µM*	1%	-76*
COc1ccc(NS(=O)(=O)NC(=O)c2c(C)n(C)c3ccccc23)cc1	-2	3	-3%	22%	-2%	33
CC(C)N(C(=O)N1CCC(c2nc(-c3ccncc3)no2)CC1)C(C)C	22	-1	?	18µM*	0%	0
COc1cccc(C(O)C2OC(=O)c3ccccc32)c1OC (configuration not stated)	-3	6	4%	9.2µM*	0%	-2
Cc1ccc(N(CC(=O)NCC(O)c2ccccc2)S(=O)(=O)c2ccc(C)cc2)cc1 (configuration not stated)	3	-22	-1%	-23%	-5%	-94*
CC(C)(C)c1ccc(/C=N/NC(=O)CN2CCS(=O)(=O)CC2)cc1	9	8	4%	-4%	-1%	0
CCOC(=O)c1cnc(SCc2ccc(C)cc2)nc1N	5	0	-14%	-9%	-2%	-12
O=C(Nc1ccc(S(=O)(=O)N2CCCCC2)cc1)c1ccc(=O)[nH]c1	-17	-4	?	?	0%	91
Cc1ccccc1Nc1nc(N)nc(COC(=O)c2ccc3c(c2)OCCO3)n1	75	2	-26%	?	-2%	-13
CC1(C)CCCN(C(=O)c2coc(=O)c(Br)c2)C1	-23	4	0.92µM*	0.82µM*	25µM*	11
COc1ccccc1OCc1nc(-c2cccc(C)c2)no1	/	18	-15%	-29%	0%	/
COc1ccc(N2CCN(S(=O)(=O)c3ccc(OC)c(C(=O)N4CCCC4)c3)CC2)cc1	7	3	?	?	/	7
Cc1ccc(CCNC(=O)C2CCN(c3nnc(C)c4c(C)n(-c5ccccc5)nc34)CC2)cc1	/	-13	?	-14%	?	/
CCN(CC)S(=O)(=O)c1ccc(NC(=O)c2ccc(NS(C)(=O)=O)cc2)cc1	22	8	-20%	-3%	-14%	4
CCc1cc2cccc(C)c2nc1SCC(=O)NC1CCCC1	-20	-11	0%	-14%	/	3
Cc1c(C(=O)NC2CCCc3ccccc32)oc2ccc(S(=O)(=O)N3CCOCC3)cc12 (configuration not stated)	5	0	?	?	-2%	34
CCOc1ccc(CNC(=O)CSc2c3c(nc4ccc(Cl)cc24)CCCC3)cc1	/	-4	-28%	-25%	2%	/
CCOC(=O)c1ccccc1NC(=O)CSc1nc(N)cc(=O)[nH]1	0	2	23%	13%	/	80
Cc1occc1-c1nnc(SCC(N)=O)n1Cc1ccccc1	20	-7	1%	2%	-2%	-19
SMILES	DRD3 antagonist	D3 ag	TDP1 cell CPT	TDP1 cell noCPT	ClpP mod	IL1B secr inh
Cc1ccc(S(=O)(=O)c2cn(Cc3ccc(F)cc3)c3cc(N4CCCC4)c(F)cc3c2=O)cc1	/	8	?	?	-5%	/
N#C/C(=C\c1c(Cl)cccc1Cl)c1nc2ccccc2[nH]1	-22	-6	?	-26%	-14%	-93*
c1ccc2[nH]ccc2c1	/	50*	-17%	-9%	/	/
COc1ccc(-n2nc3c(N4CCC(C(=O)N5CCC(C)CC5)CC4)nnc(C)c3c2C)cc1	1	5	?	?	?	?
COc1ccc2sc3ccccc3c(=O)c2c1	21	-3	8%	6%	-3%	-1
COc1ccccc1-c1ccnc(-n2ncc(C(=O)N3CCN(C(C)C)CC3)c2-c2ccco2)n1	/	/	8%[9.04 µM]	-10%	/	/
CCC1CN(C(=O)Nc2cc(Cl)ccc2C(=O)OC)c2ccccc2S1 (configuration not stated)	/	-14	?	?	-19%	/
Cc1ccc(OCCSc2nc(-c3ccccc3C)nc3cc(=O)[nH]n23)cc1Cl	/	3	16µM*	16µM*	-1%	/
C/C(=N/NC(=O)c1ccc(C)nc1)c1ccc2c(c1)CCCC2	0	1	15µM*	23µM*	/	65
Cc1ccccc1C(=O)Nc1ccnn1C1CCN(Cc2ccc(CO)o2)CC1	8	-5	-3%	24%	0%	19
COc1cc(OC)c(NC(=O)N2CCC(CN3CCCC3)CC2)cc1Cl	/	-16	-1%	7%	0%	/
COc1ccc(CNC(=O)C(C)n2nc(C)c3c(C)n(-c4ccc(C)cc4)nc3c2=O)cc1 (configuration not stated)	1	-5	18µM*	?	-1%	-15
Cc1ccc(-c2nnn(CC(=O)N(c3cccc(F)c3)C(C(=O)NC3CCCC3)c3ccco3)n2)o1 (configuration not stated)	-8	-16	21µM*	16µM*	0%	2
O=C(N/N=C/c1cccc(OC(=O)c2cccc(Br)c2)c1)c1cccnc1	19	15	1%	-3%	-10%	-8
O=C(Cc1ccc(-c2ccccc2)cc1)NCc1cccnc1	1	-6	2.9µM*	6.5µM*	/	12
COc1ccc(NC(=O)c2cccc(N3C(=O)C4C5C=CC(C6CC56)C4C3=O)c2)cc1 (configuration not stated)	22	8	?	21µM*	-3%	0
